# The supplement of paper PMC8728848
# This excerpt belongs to a sample that is enriched for the strongest signals.
# B1: GS7807I-bvu-563-22-563 (Bacteroides vulgatus) (protein)
# chain: IFSSCTDDFEKLNTSNIQVDPADLPFAAQCTEPMTYCYPPQQNMFQFWTNLTIDLYGGYFMTPNGNFTNGDMGENRGHSGGMYENYYLHIFNNTRRIIAQCDASGERGLSGVMRIVQAYGTLMTTDAYGPIPYSSILSGENEVYFEFDSQKDLYKAMLEDLSTAITDISAMGADEIAKLKSFDCWCNGDKDLWVKIANTMKLRMALRLSKRETEAGNAGMNLKAIATEAAQNTLATVNKDILIDKSLENEMWLMFNWGDCGFNANLVTIMSGTKDPRQPLYMTLNTGDIKNEAGTTTVAANSQYLGIRFASGLPAKPNSWGNFSGWIQGNNGSSYSMPLPIMKAAEAYFLLAEAKLRWDIGSESVKNLYENGIRVSMTNELAYRGAYAGIKEYPEGAVDAYINGTSTQIDYTDPIKAELSTPAVNKLSVKWDESASNEEKLERIITQKWLALFPLSTEGWAEQRRTGYPRFFPAFVNESNGAVNTEEGVRRVIYSSQAYDANAKGVEGGIKLLDEENSSKFGISGDKGGTHLWWDNADKGNF
# What was measured:
# Experiment in all cases: glycan array binding signal (z-score within array); higher = stronger binding
# Settings in all cases: glycan notation: IUPAC condensed, linker removed
# [1] = molecular target: Fuc(a1-2)Gal(b1-3)GlcNAc(b1-2)Man(a1-3)[Fuc(a1-2)Gal(b1-3)GlcNAc(b1-2)Man(a1-6)]Man(b1-4)GlcNAc(b1-4)GlcNAc
# Method in brief: (§1)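 Glycan array binding is given as a within-array Z-score, which can be read as non-binding when negative. The arrays, 3228 of them, came from the Consortium for Functional Glycomics database and were retained only where the protein sequence was available. Z-scores were averaged across arrays of the same protein sequence at different concentrations or buffers and across linkers.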
# [2] = molecular target: Fuc(a1-2)Gal(b1-3)GlcNAc(b1-3)[Neu5Ac(a2-6)Gal(b1-4)GlcNAc(b1-6)]Gal(b1-4)Glc
# Method in brief: as §1
# [3] = molecular target: Fuc(a1-2)Gal(b1-3)[Fuc(a1-4)]GlcNAc(b1-3)[Gal(b1-4)GlcNAc(b1-6)]Gal(b1-4)Glc
# Method in brief: as §1
# [4] = molecular target: Fuc(a1-2)[Gal(a1-3)]Gal(b1-3)GlcNAc(b1-2)Man(a1-3)[Fuc(a1-2)[Gal(a1-3)]Gal(b1-3)GlcNAc(b1-2)Man(a1-6)]Man(b1-4)GlcNAc(b1-4)[Fuc(a1-6)]GlcNAc
# Method in brief: as §1
# [5] = molecular target: Fuc(a1-2)[Gal(a1-3)]Gal(b1-3)GlcNAc(b1-6)GalNAc
# Method in brief: as §1
# [6] = molecular target: Fuc(a1-2)[GalNAc(a1-3)]Gal(b1-4)GlcNAc(b1-2)Man(a1-3)[Fuc(a1-2)[GalNAc(a1-3)]Gal(b1-4)GlcNAc(b1-2)Man(a1-6)]Man(b1-4)GlcNAc(b1-4)GlcNAc
# Method in brief: as §1
# [7] = molecular target: Fuc(a1-3)[Gal3S(b1-4)]GlcNAc
# Method in brief: as §1
# [8] = molecular target: Fuc(a1-3)[Gal3S(b1-4)]GlcNAc6S
# Method in brief: as §1
# [9] = molecular target: Gal(a1-3)Gal(b1-4)GlcNAc(b1-3)GalNAc
# Method in brief: as §1
# [10] = molecular target: Gal(a1-3)Gal(b1-4)[Fuc(a1-3)]GlcNAc(b1-2)Man(a1-3)[Gal(a1-3)Gal(b1-4)[Fuc(a1-3)]GlcNAc(b1-2)Man(a1-6)]Man(b1-4)GlcNAc(b1-4)GlcNAc
# Method in brief: as §1
# [11] = molecular target: Gal(a1-3)[Gal(a1-4)]Gal(b1-4)GlcNAc
# Method in brief: as §1
# Gal(a1-4)Gal(b1-4)GlcNAc = molecular target: Gal(a1-4)Gal(b1-4)GlcNAc
# Method in brief: as §1
# [12] = molecular target: Gal(a1-4)Gal(b1-4)GlcNAc(b1-2)Man(a1-3)[Gal(a1-4)Gal(b1-4)GlcNAc(b1-2)Man(a1-6)]Man(b1-4)GlcNAc(b1-4)GlcNAc
# Method in brief: as §1
# [13] = molecular target: Gal(b1-3)GlcNAc(b1-2)Man(a1-3)[GlcNAc(b1-4)][Gal(b1-3)GlcNAc(b1-2)Man(a1-6)]Man(b1-4)GlcNAc(b1-4)GlcNAc
# Method in brief: as §1
# [14] = molecular target: Gal(b1-3)GlcNAc(b1-3)Gal(b1-4)Glc
# Method in brief: as §1
# [15] = molecular target: Gal(b1-3)GlcNAc(b1-3)Gal(b1-4)[Fuc(a1-3)]GlcNAc
# Method in brief: as §1
# [16] = molecular target: Gal(b1-3)[Fuc(a1-4)]GlcNAc(b1-6)GalNAc
# Method in brief: as §1
# [17] = molecular target: Gal(b1-3)[GlcNAc(b1-6)]GalNAc
# Method in brief: as §1
# [18] = molecular target: Gal(b1-3)[Neu5Ac(a2-6)]GalNAc
# Method in brief: as §1
# [19] = molecular target: Gal(b1-4)GlcNAc(b1-2)[Gal(b1-4)GlcNAc(b1-6)]Man(a1-6)[Gal(b1-4)GlcNAc(b1-2)Man(a1-3)]Man(b1-4)GlcNAc(b1-4)[Fuc(a1-6)]GlcNAc
# Method in brief: as §1
# [20] = molecular target: Gal(b1-4)GlcNAc(b1-3)Gal(b1-4)GlcNAc(b1-2)[Gal(b1-4)GlcNAc(b1-3)Gal(b1-4)GlcNAc(b1-6)]Man(a1-6)[Gal(b1-4)GlcNAc(b1-3)Gal(b1-4)GlcNAc(b1-2)Man(a1-3)]Man(b1-4)GlcNAc(b1-4)[Fuc(a1-6)]GlcNAc
# Method in brief: as §1
# [21] = molecular target: Gal(b1-4)GlcNAc(b1-3)Gal(b1-4)GlcNAc(b1-3)Gal(b1-4)GlcNAc(b1-3)Gal(b1-4)GlcNAc(b1-2)Man(a1-3)[Gal(b1-4)GlcNAc(b1-3)Gal(b1-4)GlcNAc(b1-3)Gal(b1-4)GlcNAc(b1-3)Gal(b1-4)GlcNAc(b1-2)Man(a1-6)]Man(b1-4)GlcNAc(b1-4)[Fuc(a1-6)]GlcNAc
# Method in brief: as §1
# Gal3S(b1-3)GlcNAc = molecular target: Gal3S(b1-3)GlcNAc
# Method in brief: as §1
# [22] = molecular target: Gal3S(b1-4)[Fuc(a1-3)]GlcNAc
# Method in brief: as §1
# Glc(b1-4)Glc = molecular target: Glc(b1-4)Glc
# Method in brief: as §1
# [23] = molecular target: GlcNAc(a1-4)Gal(b1-4)GlcNAc(b1-3)Gal(b1-4)[Fuc(a1-3)]GlcNAc(b1-3)Gal(b1-4)[Fuc(a1-3)]GlcNAc
# Method in brief: as §1
# [24] = molecular target: GlcNAc(b1-2)Gal(b1-3)GalNAc
# Method in brief: as §1
# [25] = molecular target: GlcNAc(b1-2)Man(a1-3)[GlcNAc(b1-2)Man(a1-6)]Man(b1-4)GlcNAc(b1-4)GlcNAc
# Method in brief: as §1
# [26] = molecular target: GlcNAc(b1-2)[GlcNAc(b1-4)]Man(a1-3)[GlcNAc(b1-4)][GlcNAc(b1-2)[GlcNAc(b1-6)]Man(a1-6)]Man(b1-4)GlcNAc(b1-4)[Fuc(a1-6)]GlcNAc
# Method in brief: as §1
# [27] = molecular target: GlcNAc(b1-3)Gal(b1-4)GlcNAc(b1-3)Gal(b1-4)GlcNAc(b1-2)Man(a1-3)[GlcNAc(b1-3)Gal(b1-4)GlcNAc(b1-3)Gal(b1-4)GlcNAc(b1-2)Man(a1-6)]Man(b1-4)GlcNAc(b1-4)GlcNAc
# Method in brief: as §1
# [28] = molecular target: GlcNAc(b1-3)Gal(b1-4)GlcNAc(b1-3)Gal(b1-4)GlcNAc(b1-3)Gal(b1-4)GlcNAc(b1-2)[GlcNAc(b1-3)Gal(b1-4)GlcNAc(b1-3)Gal(b1-4)GlcNAc(b1-3)Gal(b1-4)GlcNAc(b1-6)]Man(a1-6)[GlcNAc(b1-3)Gal(b1-4)GlcNAc(b1-3)Gal(b1-4)GlcNAc(b1-3)Gal(b1-4)GlcNAc(b1-2)Man(a1-3)]Man(b1-4)GlcNAc(b1-4)[Fuc(a1-6)]GlcNAc
# Method in brief: as §1
# [29] = molecular target: GlcNAc(b1-4)GlcNAc(b1-4)GlcNAc(b1-4)GlcNAc(b1-4)GlcNAc
# Method in brief: as §1
# [30] = molecular target: Man(a1-3)[Man(a1-6)]Man(b1-4)GlcNAc(b1-4)GlcNAc
# Method in brief: as §1
# [31] = molecular target: Neu5Ac(a2-3)Gal(b1-3)[GlcNAc(b1-6)]GalNAc
# Method in brief: as §1
# Neu5Ac(a2-3)Gal(b1-4)Glc = molecular target: Neu5Ac(a2-3)Gal(b1-4)Glc
# Method in brief: as §1
# [32] = molecular target: Neu5Ac(a2-3)Gal(b1-4)GlcNAc(b1-2)Man
# Method in brief: as §1
# [33] = molecular target: Neu5Ac(a2-3)Gal(b1-4)GlcNAc(b1-6)[Neu5Ac(a2-3)Gal(b1-3)]GalNAc
# Method in brief: as §1
# [34] = molecular target: Neu5Ac(a2-3)Gal(b1-4)[Fuc(a1-3)]GlcNAc(b1-3)GalNAc
# Method in brief: as §1
# [35] = molecular target: Neu5Ac(a2-6)Gal(b1-4)GlcNAc(b1-2)Man(a1-6)[Gal(b1-4)GlcNAc(b1-2)Man(a1-3)]Man(b1-4)GlcNAc(b1-4)GlcNAc
# Method in brief: as §1
# [36] = molecular target: Neu5Ac(a2-6)Gal(b1-4)GlcNAc(b1-3)Gal(b1-3)GlcNAc
# Method in brief: as §1
# [37] = molecular target: Neu5Ac(b2-6)Gal(b1-4)GlcNAc
# Method in brief: as §1
binder,measurement,setting,value
B1,glycan array binding signal (z-score),[1],4.25
same,glycan array binding signal (z-score),[2],-0.639
same,glycan array binding signal (z-score),[3],-0.806
same,glycan array binding signal (z-score),[4],-0.026
same,glycan array binding signal (z-score),[5],0.231
same,glycan array binding signal (z-score),[6],0.159
same,glycan array binding signal (z-score),[7],0.384
same,glycan array binding signal (z-score),[8],0.755
same,glycan array binding signal (z-score),[9],-1.06
same,glycan array binding signal (z-score),[10],3.63
same,glycan array binding signal (z-score),[11],0.09
same,glycan array binding signal (z-score),Gal(a1-4)Gal(b1-4)GlcNAc,0.073
same,glycan array binding signal (z-score),[12],2.76
same,glycan array binding signal (z-score),[13],3.75
same,glycan array binding signal (z-score),[14],-1.02
same,glycan array binding signal (z-score),[15],-0.396
same,glycan array binding signal (z-score),[16],-0.343
same,glycan array binding signal (z-score),[17],-0.484
same,glycan array binding signal (z-score),[18],0.238
same,glycan array binding signal (z-score),[19],-0.297
same,glycan array binding signal (z-score),[20],2.61
same,glycan array binding signal (z-score),[21],3.21
same,glycan array binding signal (z-score),Gal3S(b1-3)GlcNAc,1.03
same,glycan array binding signal (z-score),[22],0.875
same,glycan array binding signal (z-score),Glc(b1-4)Glc,-0.567
same,glycan array binding signal (z-score),[23],2.71
same,glycan array binding signal (z-score),[24],0.388
same,glycan array binding signal (z-score),[25],-0.694
same,glycan array binding signal (z-score),[26],-1.04
same,glycan array binding signal (z-score),[27],2.79
same,glycan array binding signal (z-score),[28],3.79
same,glycan array binding signal (z-score),[29],-0.951
same,glycan array binding signal (z-score),[30],-0.233
same,glycan array binding signal (z-score),[31],0.671
same,glycan array binding signal (z-score),Neu5Ac(a2-3)Gal(b1-4)Glc,0.689
same,glycan array binding signal (z-score),[32],2.84
same,glycan array binding signal (z-score),[33],-0.221
same,glycan array binding signal (z-score),[34],5.03
same,glycan array binding signal (z-score),[35],1.71
same,glycan array binding signal (z-score),[36],-0.945
same,glycan array binding signal (z-score),[37],-0.47
